Shown are actives, neighbours in structure and some others; about 3.6% of the full set was active somewhere.
HSP90 inh – HSP90 inhibitors, primary screen, cell lysate, luminescence | actives 0.91% (n = 290,000) | Heat shock protein HSP 90 (rabbit reticulocyte lysate; luciferase refolding) | AID 1789, 2009 | inhibition, % at 5.6 µM | Rabbit reticulocyte lysate, luciferase refolding luminescence, 3 h;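 active means inhibition above the screen-wide mean plus 3 SD, computed separately per campaign, cut at about 16% in these data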;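 further: 0% = DMSO wells and 100% = 60 µM geldanamycin wells; inhibitors lower the luminescence because luciferase stays unfolded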
CF NFkB inh – inhibitors of PAF-induced NF-kB signaling, primary screen, cell-based, GFP fluorescence, uHTS. KKLEB NF-kB-GFP reporter, GFP fluorescence overnight. inhibition, % at 5 µM. actives 0.86% (n = 360,000). AID 588850, 2011;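 active means at least 50% inhibition at 5 µM, scaled per plate between neutral and stimulator controls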;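 further: PAF is a Pseudomonas aeruginosa culture filtrate used as stimulus; plate controls were PAF-stimulated DMSO wells for no effect and unstimulated DMSO wells for full effect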
LGR2 inh – inhibitors of bursicon-induced LGR2 CRE-luciferase signal, primary screen, cell-based, HEK293, CRE-luciferase reporter, bursicon stimulation. bursicon-stimulated, 4 h. inhibition, % at 9.99 µM. actives 0.35% (n = 380,000). AID 720647, 2013;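 active means drop in luminescence signal, shown as inhibition above about 50% in the replicate tests, limit read from the data, passing the limit was not always enough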;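 further: agonist challenge used bursicon conditioned medium at about half maximal strength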
Peg3 promoter – Peg3 promoter-driven luciferase inhibitors, primary screen, cell-based, HeLa, luciferase luminescence; actives 1.7% (n = 360,000); inhibition, % at 20 µM; HeLa PEG-Prom luciferase reporter, overnight;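 active means inhibition of at least 50% at 20 µM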
KKLEB cytotox – cytotoxicity in KKLEB CF airway cells, primary screen, cytotoxicity control for CF NF-kB inhibitor project, cell-based, uHTS, fluorescence assay plates. KKLEB CF airway cells viability, ATPlite luminescence, overnight; hits give low values; cells stimulated with P. aeruginosa culture filtrate. activity change (cytotoxicity), % at 5 µM. actives 0.36% (n = 360,000). AID 602141, 2011;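 active means corrected activity change at or below -50% at 5 µM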
Mdm2-MdmX inh – inhibitors of human Mdm2-MdmX association, primary screen, cell-based, luminescence, split luciferase, SaOS-2, uHTS; AID 485346, 2010; Protein Mdm4 (Homo sapiens) + E3 ubiquitin-protein ligase Mdm2 (Homo sapiens), …; inhibition, % at 8 µM; actives 3% (n = 330,000); SaOS-2 split-luciferase Mdm2/MdmX complementation;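 active means inhibition of at least 50% at 8 µM in the primary screen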
The depositor's hits bear a star; . = not tested or not shown.

SMILES	HSP90 inh	CF NFkB inh	LGR2 inh	Peg3 promoter	KKLEB cytotox	Mdm2-MdmX inh
Cc1ccc(O)c(C(=O)c2cnn(-c3ccccc3)c2)c1	-2	7	.	-179	7	17
COCC(=O)Nc1ccc2c(c1)C(=O)N(C)C[C@H](OC)[C@@H](C)CN(C(=O)Cc1cccnc1)[C@H](C)CO2	.	.	-13	.	.	.
COC(=O)c1cnc(Nc2nc(C(N)Cc3ccccc3)cs2)nc1C(F)(F)F (configuration not stated)	.	-4	-12	52*	-14	.
Cc1ccc2nc(CSc3nc(C)ccc3C#N)[nH]c2c1	7	-21	76*	-183	-10	-205
O=C(O)c1cc(N/N=C/c2ccc(OCc3ccccc3)cc2)ccc1Cl	12	-14	-11	-314	-6	-69
COC(=O)CSc1ncnc2c1sc1nc3c(cc12)COC(C)(C)C3	2	4	4	29	9	9
COc1cccc(S(=O)(=O)N[C@H]2CC[C@H](CCn3cc(-c4ccc(F)cc4)nn3)O[C@H]2CO)c1	.	.	19	.	.	.
Cc1noc(C)c1S(=O)(=O)Nc1ccc2c(c1)C(=O)N([C@@H](C)CO)C[C@H](C)[C@H](CN(C)C)OCCCC[C@@H](C)O2	.	.	-7	.	.	.
O=C1c2ccccc2CN2C(=O)c3ccccc3CN12	3	-8	2	0	10	-2
CCC1CSC(Nc2ccc(C(=O)/C=C/c3ccc(OC)c(OC)c3)cc2)=N1 (configuration not stated)	3	14	42	91*	-7	12
CCOC(=O)c1c(NC(C)=O)sc2c(OC)c(Br)ccc12	3	-7	14	26	-8	21
CCCC(=O)Nc1ccc2c(c1)C(=O)N(C)C[C@H](OC)[C@@H](C)CN(C(=O)c1ccncc1)[C@H](C)CO2	.	.	0	.	.	.
NC(=O)CC(NC(=O)Cc1ccc(Br)cc1)c1ccc(NC2CCN(Cc3ccccc3)CC2)c([N+](=O)[O-])c1 (configuration not stated)	-4	-23	-6	19	-13	12
CC1CN(c2ncnc3c2cnn3-c2ccc(Cl)cc2)CC(C)O1 (configuration not stated)	16*	-13	-42	-238	-4	-54
CCCC(O)(c1ccc(Cl)cc1)C(CN1CCOCC1)c1ccc(Cl)cc1 (configuration not stated)	-1	12	3	58*	2	14
CCN1/C(=C/c2ccc3cc(C)ccc3[n+]2C)Sc2ccc3sccc3c21	1	-66	5	111*	-4	.
CN(C)CC1CCC/C(=C\c2ccc(OC(=O)/C=C/c3ccc(Cl)c(Cl)c3)cc2)C1=O (configuration not stated)	.	-26	.	95*	13	.
CO[C@H]1CN(C)C(=O)c2ccc(NS(=O)(=O)c3cccc(C)c3)cc2OC[C@H](C)NC[C@H]1C	.	.	12	.	.	.
CCOCCn1ccc2c(OCC(=O)Nc3ccc(OC)cc3OC)cccc2c1=O	.	10	8	52*	-10	33
CN(C)C(=O)c1cccc(-c2ccc3n(c2=O)C[C@@H]2[C@@H](CO)[C@H](C(=O)NCC(F)(F)F)[C@H]3N2C)c1	.	.	-7	.	.	.
CCCCC[C@@H](/C=C/C1C(=O)C=C[C@H]1C/C=C\CCCC(=O)OC)OC(C)=O (some centres not stated)	.	30	32	81*	-11	.
COc1cc(C(=O)NC2CCN(C)CC2)ccc1Nc1ncc2c(n1)N(C1CCCCC1)CCC(=O)N2C	.	-101	-11	91*	-26	.
S=c1[nH]nc(C2CCCCC2)n1/N=C/c1ccncc1	0	85*	21	2	-12	47
Fc1ccc2[nH]c3c(N4CCN(c5ccccc5)CC4)ncnc3c2c1	-3	-14	.	104*	-3	44
COc1ccc(-c2nc(SCC(=O)Nc3nccs3)c(-c3ccc(Cl)cc3)[nH]2)cc1	1	10	14	52*	-16	44
CC(C)NC(=O)N(C)C[C@@H]1Oc2ccc(NC(=O)Nc3ccccc3)cc2CC(=O)N([C@@H](C)CO)C[C@@H]1C	.	.	-2	.	.	.
Cc1sc2c3ccsc3ccc2[n+]1C	3	-15	34	-5	8	12
